Source: PubChem BioAssay (National Center for Advancing Translational Sciences (NCATS))
TDP1 cell noCPT: qHTS for Inhibitors of human tyrosyl-DNA phosphodiesterase 1 (TDP1): qHTS in cells in absence of CPT. actives 15% (n = 420,000). AID 686978, 2013. DT40 Tdp1-/- hTDP1 cells, no CPT, ATP luminescence, 48 h. Potency, µM (titrated, usually from 46.2 µM), for the others: at the highest dose activity change, negative = growth inhibition, most hits filed as inhibitors; further: nearly all actives have a fitted effect of over 55% in size
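Growth kinetics read by CellTiter-Glo luminescence after ≥48 hr at 37 °C. Cells: DT40 Tdp1-/- stably carrying human TDP1, 400 per well, compound exposure in the absence of CPT (DMSO vehicle).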
HT1080 IDH1KD tx: qHTS for induction of synthetic lethality in tumor cells producing 2HG: qHTS for the HT-1080-IDH1KD cell line. HT-1080 IDH1 knockdown viability, ATP luminescence, 48 h. AID 686971, 2013. actives 2% (n = 360,000). Potency, µM (top dose mostly 46.1 µM), without a hit: at the highest dose activity, negative = toxicity, most hits filed as cytotoxic;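 further: 0% = DMSO wells and -100% = cell-free medium wells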
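Assay cells: HT-1080 with IDH1 knockdown, 750 per well, RPMI/5% FBS. Exposure: 48 h at 37 °C following 2 h pre-incubation. Read: CellTiter-Glo luminescence; fitted concentration-response, curve class assigned.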
KB-V1 cytotox: qHTS assay for MDR1-selective chemotherapeutics: Primary screen using the drug-selected MDR subline cells KB-V1; KB-V1 MDR cells viability, CellTiter-Glo, 72 h; Potency, µM (titrated, usually from 46.1 µM), most hits filed as cytotoxic; actives 3.4% (n = 400,000); further: nearly all actives have a fitted effect of over 60% in size
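qHTS viability screen in drug-selected KB-V1 MDR cells: 72 h compound treatment at 37 degrees C, ATP luminescence end point.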
KB-3-1 cytotox: qHTS assay for MDR1-selective chemotherapeutics: Primary screen using the parental adenocarcinoma cell KB-3-1. KB-3-1 viability, CellTiter-Glo ATP luminescence, 72 h. Potency, µM (series often up to 46.1 µM), hits mostly cytotoxic. actives 1.4% (n = 400,000); further: nearly all actives have a fitted effect of over 60% in size
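KB-3-1 cells, DMEM (no phenol red) + 10% FBS; compound by pin transfer, 72 h, 37 °C. Readout: CellTiter-Glo luminescence after 10 min. Data normalized, curve-fitted.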
HT1080NT lethal: qHTS for induction of synthetic lethality in tumor cells producing 2HG: qHTS for the HT-1080-NT fibrosarcoma cell line; HT-1080-NT fibrosarcoma viability, CellTiter-Glo ATP luminescence, 48 h; Potency, µM (top dose mostly 46.1 µM), for the others: at the top dose activity, negative = less viability, actives largely listed as cytotoxic; actives 1.6% (n = 360,000);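 further: NT is the 2HG producing partner of a matched IDH1 knockdown line; 0% = DMSO-treated cells and -100% = media-only wells without cells; nearly all actives have a fitted effect of over 55% in size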
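Compounds were tested in concentration-response format on HT-1080-NT cells for 48 hours at 37 degrees C. Cell viability came from CellTiter-Glo luminescence; curves were classified by r2, response magnitude and activity.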
DT40 TDP1 CPT: qHTS for Inhibitors of human tyrosyl-DNA phosphodiesterase 1 (TDP1): qHTS in cells in presence of CPT. chicken DT40 Tdp1-/-;hTDP1 cells + 20 nM CPT, ATP luminescence, 48 h. Potency, µM (top dose mostly 46.2 µM), inactives show top-dose activity change, negative = growth inhibition, usual class: inhibitors. actives 12% (n = 420,000). AID 686979, 2013; further: nearly all actives have a fitted effect of over 55% in size
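Chicken DT40 Tdp1-/- cells complemented with human TDP1, 400 cells/well, exposed to compounds plus 20 nM camptothecin for at least 48 h at 37 C; viability read as ATP content by CellTiter-Glo luminescence.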
The depositor's hits bear a star; i = inactive; ? = inconclusive; . = not tested or not shown; [ ] = remark or other dose. Most compounds without a hit are left out; they make up all but 19% or so of the library. The call rests on the fitted dose curve; in most records, active means well fitted curve in the direction sought with a large enough effect; inconclusive means small, poorly fitted or top-dose-only effect, or another doubt; inactive means no such curve, though single readings can be large; an effect the other way counts as inactive or inconclusive. Unless noted, on the % scale 0 is the no-effect control and ±100 the full control effect; potency means the concentration at half of the fitted maximal effect.

SMILES | TDP1 cell noCPT | HT1080 IDH1KD tx | KB-V1 cytotox | KB-3-1 cytotox | HT1080NT lethal | DT40 TDP1 CPT
Cc1nc(C)c(-c2csc(Nc3ccc(S(N)(=O)=O)cc3)n2)s1 | ? | -7% | i | i | -18% | ?
COc1ccc(OC)c(CCNC(=O)c2nc(-c3ccc(Cl)cc3)n3c2CCCCC3)c1 | 9.2µM* | . | i | ? | . | 10µM*
Cc1cccc(-c2cccc(C(=O)N3CCc4c(cnc(C)c4CNC(=O)c4cncs4)C3)c2)c1 | ? | . | . | . | . | -5%[9.04 µM]
COC(=O)C1CCCN1C(=O)COc1ccc(Cl)cc1Br (stereo unspecified) | ? | 5% | i | i | 6% | 18µM*
COc1cc2cc(CN(Cc3nnnn3Cc3ccccc3)CC3CCCO3)c(=O)[nH]c2cc1OC (stereo unspecified) | ? | 3% | i | i | 1% | ?
COc1ccc(C(C(=O)NC(C)(C)C)n2c(-c3ccc(-c4ccccc4)cc3)nc3ccccc32)cc1 (stereo unspecified) | 13µM* | 22% | i | i | 9% | ?
CSC1=N/C(=C\c2ccc(F)cc2)C(=O)S1 | -22% | -3% | i | i | 0% | 1%
CCCCCCCCCCCCOCCCN | ? | . | . | . | . | -21%
CC(C)(C)n1nnnc1C(c1cc2ccccc2o1)N1CCN(C(=O)OCc2ccccc2)CC1 (stereo unspecified) | 18µM* | ? | i | i | -4% | ?
CCc1ccc(N=Nc2ccc(O)c3[nH]cnc23)cc1 | 23µM* | ? | i | i | ? | ?
O=S1(=O)CC(N2CCSCC2)CN1Cc1cn(Cc2ccc(Cl)cc2)nn1 (stereo unspecified) | -18% | -2% | ? | i | 3% | -6%
C=CCN(CC=C)C(=O)Nc1cc(Cl)ccc1OC | -22% | -14% | 15µM* | i | 15% | 1%
c1ccc(CCNc2cnccn2)cc1 | 2% | -4% | i | i | 0% | 0%
Cc1csc(-c2nc3ccccc3n2C(C(=O)NC(C)(C)C)c2cc3ccccc3o2)c1 (stereo unspecified) | 15µM* | ? | i | i | ? | ?
O=S(=O)(c1ccccc1)c1nnn2c1nc(NC1CCCCC1)c1sccc12 | -6% | . | i | i | . | -18%
COc1cccc(NC(=O)c2oc3ccccc3c2NC(=O)c2ccccc2C)c1 | ? | . | i | i | . | 10µM*
O=C(/C=C/c1ccc(O)c(O)c1)O[C@H]1C[C@@](O)(C(=O)O)CC(O)C1O (stereo partly specified) | -8% | . | . | . | . | -1%
O=C(NC12CC3CC(CC(C3)C1)C2)N1CCN(c2nc(-c3ccccc3)cs2)CC1 | 18µM* | 0% | i | i | -2% | ?
Cc1ccc2[nH]c(=O)c(-c3nc4ccccn4c3NCc3ccco3)cc2c1 | 1% | ? | 8.2µM* | i | ? | -6%
O=C(c1[nH]c(C(F)(F)F)nc1-c1ccccc1)N1CCC2(CC1)C(=O)NCN2c1ccccc1 | 1% | 1% | i | i | 27% | 2%
OC[C@@H]1CCC[C@@H](n2cnc3c(=S)nc[nH]c32)O1 | -12% | . | i | ? | . | ?
COc1ccc(/C=N/Nc2nc3ccccc3[nH]2)cc1OC | ? | -23% | ? | i | -16% | ?
O=C(c1ccc(COc2ccccc2Cl)o1)N1N=C(C(F)F)CC1(O)C(F)F (stereo unspecified) | 16µM* | ? | i | i | ? | 23µM*
O=[N+]([O-])c1ccc(/C=[N+](\[O-])[C@@H]2CCCC[C@@H]2/[N+]([O-])=C/c2ccc([N+](=O)[O-])o2)o1 | 10µM* | -2% | 21µM* | ? | -20% | 7.3µM*
O=C1Nc2ccccc2-c2nnnn2C1N1CCCC1 (stereo unspecified) | -5% | 13% | i | i | 13% | 0%
SMILES | TDP1 cell noCPT | HT1080 IDH1KD tx | KB-V1 cytotox | KB-3-1 cytotox | HT1080NT lethal | DT40 TDP1 CPT
NC[C@H]1O[C@@H](n2ccc(N)nc2=O)[C@H](O)[C@@H]1O | ? | -15% | i | ? | 1% | ?
O=C(COc1ccc(Nc2ccccc2)cc1)Nc1ccncc1 | 16µM* | -4% | i | i | -14% | ?
O=C(NCc1ccccc1)C(c1ccc(F)cc1)N(C(=O)c1csnn1)C1CCCC1 (stereo unspecified) | ? | -14% | i | i | -20% | ?
Cc1ccc(-n2c(SCC(=O)Nc3cccc(Cl)c3)nc3n[nH]c(C)c3c2=N)cc1 | 7.3µM* | . | . | . | . | 8.2µM*
CCCCCn1c(=O)[nH]c2cc(C(=O)N3CCN(c4cccc(OC)c4)CC3)ccc2c1=O | 15µM* | . | i | i | . | 23µM*
CCOc1ccc(OCCC(=O)N2CCN(S(=O)(=O)c3ccc(OCC)cc3)CC2)cc1 | -18% | 5% | . | . | -2% | -9%
Cc1cccc(N2CCN(S(=O)(=O)c3ccc4c(c3)CCC(=O)N4)CC2C)c1 (stereo unspecified) | -18% | -27% | 15µM* | i | -13% | -6%
O=C(CNC(=O)c1ccc(OC(F)F)cc1)Nc1cccc(S(=O)(=O)N2CCCC2)c1 | -11% | -9% | ? | i | -2% | -21%
CCc1noc(C)c1C(=O)N(CC)CC(=O)NCc1ccc(F)cc1 | -14% | 4% | i | i | 10% | -13%
COc1cccc(OCC(=O)Nc2ccncc2)c1 | ? | -9% | i | ? | -13% | 1%
C#CCCC/C(=C\C(=O)N(C)[C@H](C(=O)N(C)[C@H](C(=O)N(C)[C@H](C(=O)N(C)[C@H](C(N)=O)C(C)C)C(C)C)C(C)C)C(C)C)OC | 18µM* | 3% | i | i | 5% | 21µM*
COc1ccc(C(C)(O)c2nc(-c3ccncc3)cs2)cc1 (stereo unspecified) | 5.8µM* | ? | ? | ? | ? | 5.8µM*
Cc1cccc(N2CCN(C(=O)CSc3nc4ccccc4nc3N3CC(C)OC(C)C3)CC2)c1C (stereo unspecified) | 4.1µM* | -3% | ? | ? | -15% | 2.1µM*
